# PubChem BioAssay (NCI)
# About 83,000 compounds went through this panel and 20% of them were active in at least one assay; those are over-represented in the sample as a whole.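 Testing used 96-well plates and a 48-hour single-concentration exposure. Example: -40 means 40% of the starting cells died.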 A number with no mark means an inactive call. Activity calls are given as the source filed them. Rule for the calls: active = growth percent below 10; inactive = the rest.
# System: SK-MEL-5 melanoma
# Assay: NCI-60 one-dose screen, 48 h (100 = growth as untreated, 0 = no growth, -100 = all killed)
# Conditions: 10 µM unless noted
row,SMILES,growth
1,CC(=O)Nc1ccc2c(c1)c(NC(C)=O)nn2C(=O)Nc1ccc(Cc2ccccc2)cc1,109%
2,Cc1ccc2c(c1)O/C(=C\c1cccc(OCC(=O)c3ccccc3)c1)C2=O,87.3%
3,Nc1nc(SCc2ccccc2)c2ncn(C3CCCC3)c2n1,94%
4,Cn1c2ccccc2c2c3c(c4c5ccccc5n(CCCCCC#N)c4c21)C(=O)N(O)C3=O,-80.3% (active)
5,CCN(CC)Cc1cc(Nc2c3ccc(Cl)cc3nc3c(C)cccc23)ccc1O,-96.5% (active)
6,CS(=O)(=O)c1ccc(-c2cnc3ccc(-c4cccc(S(C)(=O)=O)c4)nn23)cc1,38.3%
7,COc1ccc(CCN2CCCn3c2nc2ccccc2c3=O)cc1,15.5%
8,CC#CC#Cc1cccc(=O)o1,70.3%
9,c1ccc2c(Nc3cccc4ccccc34)cccc2c1,71%
10,c1ccc(CSc2ncnc3nc[nH]c23)nc1,100%
11,O=C(O)c1cccnc1Br,109%
12,COc1ccc(-c2cc(-c3cccnc3)nc3sc4c(=O)n(-c5ccc(C)cc5)cnc4c23)cc1OC,94.2%
13,CNC(=O)c1cc(Oc2ccc3nc(NC(=O)Nc4ccc(CN5CCOCC5)c(C(F)(F)F)c4)sc3c2)ccn1,-55.4% (active)
14,CCN(CC)CCCC(C)NCCCNc1cccc2cccnc12 (stereo not drawn),98.5%
15,CCCCN(CCCC)Cc1c(C)[nH]c2cc(OC)ccc2c1=O,101%
16,O=C1C[C@H](Sc2nc(-c3ccc(F)cc3)cc(C(F)(F)F)n2)[C@H]2CO[C@@H]1O2,97.5%
17,CCCCOc1ccc(NC(=O)n2nc(NC(C)=O)c3cc(NC(C)=O)ccc32)cc1,101%
18,CSc1ncnc2c1ncn2C1CCCO1 (stereo not drawn),107%
19,Oc1ccccc1N=Cc1c(O)ccc2ccccc12,77.3%
20,Cn1c2ccccc2c2c3[nH]c(=O)[nH]c(=O)c3c3c4ccccc4n(C)c3c21,29.3%

row,SMILES,growth
1,CCOC(=O)c1c2ncccc2n2c(=O)n(-c3ccc(Cl)cc3)nnc12,85.8%
2,O=C(COc1cccc(/C=C2/Oc3ccccc3C2=O)c1)Nc1nccs1,78.8%
3,NS(=O)(=O)c1ccc(Nc2nc3n[nH]c(Nc4ccccc4)c3c(=O)[nH]2)cc1,99%
4,OCCNCCNc1c2ccccc2nc2ccccc12,88.4%
5,COc1ccc(OCC(=O)Nc2ccc(-c3nc4ccccc4s3)cc2C)cc1,70.8%
6,CCCCNP1(NCCCC)=NP(NCCCC)(NCCCC)=NP(NCCCC)(NCCCC)=NP(NCCCC)(NCCCC)=N1,-93.8% (active)
7,COCCCN=C(N)c1ccc(NC(=O)c2ccc(C(=O)Nc3ccc(C(N)=NCCCOC)cc3)cc2)cc1,78.3%
8,Cn1c2ccccc2c2c3c(c4c5ccccc5[nH]c4c21)C(=O)N(N)C3=O,31%
9,CCN(CC)Cc1cc(Nc2c3ccccc3nc3cc(Cl)ccc23)ccc1O,-100% (active)
10,COc1nc2c(cc1S(=O)(=O)c1ccccc1)CCc1c-2cnn1-c1ccc(Cl)cc1,94.8%
11,CN(CC(=O)N(Cc1ccc(C2CCCCC2)cc1)c1ccc(C(=O)NO)cc1)S(=O)(=O)c1c(F)c(F)c(F)c(F)c1F,99.6%
12,COc1cc(-c2nc3ccccc3s2)ccc1NC(=O)COc1ccc(Cl)cc1,73.7%
13,CSc1[nH]c2ncnc(N)c2c1C#N,99.9%
14,O=C1Nc2c(ccc(Cl)c2Cl)/C1=C/c1cc(Br)c(O)c(Br)c1,23.2%
15,NS(=O)(=O)N(c1cc(C(F)(F)F)cc(C(F)(F)F)c1)C1CCN(Cc2ccc(F)cc2)CC1,32.2%
16,COc1nc2c(cc1S(=O)(=O)c1ccccc1)CCc1c-2cnn1Cc1ccccc1,34.7%
17,CN1CCN(Cc2ccc(NC(=O)c3[nH]ncc3Nc3ccnc4ccsc34)cc2)CC1,38.4%
18,CC1(C)CC(C(=O)OCCCCCCCCCCC[P+](c2ccccc2)(c2ccccc2)c2ccccc2)C(C)(C)N1O (stereo not drawn),-97.6% (active)
19,C=CC[N+]1(CC)CCN=C1CCCCCCCCCCCCCCCCC (stereo not drawn),-100% (active)

# System: UACC-62 melanoma
# Assay: as above
# Conditions: 10 µM unless noted
row,SMILES,growth
1,CC(=O)Nc1ccc2c(c1)c(NC(C)=O)nn2C(=O)Nc1ccc(Cc2ccccc2)cc1,20%
2,Cc1ccc2c(c1)O/C(=C\c1cccc(OCC(=O)c3ccccc3)c1)C2=O,66.1%
3,Nc1nc(SCc2ccccc2)c2ncn(C3CCCC3)c2n1,81.4%
4,Cn1c2ccccc2c2c3c(c4c5ccccc5n(CCCCCC#N)c4c21)C(=O)N(O)C3=O,-18.5% (active)
5,CCN(CC)Cc1cc(Nc2c3ccc(Cl)cc3nc3c(C)cccc23)ccc1O,-79.3% (active)
6,CS(=O)(=O)c1ccc(-c2cnc3ccc(-c4cccc(S(C)(=O)=O)c4)nn23)cc1,28.8%
7,COc1ccc(CCN2CCCn3c2nc2ccccc2c3=O)cc1,26.5%
8,CC#CC#Cc1cccc(=O)o1,40.8%
9,c1ccc2c(Nc3cccc4ccccc34)cccc2c1,23.7%
10,c1ccc(CSc2ncnc3nc[nH]c23)nc1,88.4%
11,O=C(O)c1cccnc1Br,96%
12,COc1ccc(-c2cc(-c3cccnc3)nc3sc4c(=O)n(-c5ccc(C)cc5)cnc4c23)cc1OC,97.3%
13,CNC(=O)c1cc(Oc2ccc3nc(NC(=O)Nc4ccc(CN5CCOCC5)c(C(F)(F)F)c4)sc3c2)ccn1,0.564% (active)
14,CCN(CC)CCCC(C)NCCCNc1cccc2cccnc12 (stereo not drawn),90.4%
15,CCCCN(CCCC)Cc1c(C)[nH]c2cc(OC)ccc2c1=O,101%
16,O=C1C[C@H](Sc2nc(-c3ccc(F)cc3)cc(C(F)(F)F)n2)[C@H]2CO[C@@H]1O2,98.2%
17,CCCCOc1ccc(NC(=O)n2nc(NC(C)=O)c3cc(NC(C)=O)ccc32)cc1,91.8%
18,CSc1ncnc2c1ncn2C1CCCO1 (stereo not drawn),88.5%
19,Oc1ccccc1N=Cc1c(O)ccc2ccccc12,63.8%
20,Cn1c2ccccc2c2c3[nH]c(=O)[nH]c(=O)c3c3c4ccccc4n(C)c3c21,43%

row,SMILES,growth
1,CCOC(=O)c1c2ncccc2n2c(=O)n(-c3ccc(Cl)cc3)nnc12,46.6%
2,O=C(COc1cccc(/C=C2/Oc3ccccc3C2=O)c1)Nc1nccs1,82.9%
3,NS(=O)(=O)c1ccc(Nc2nc3n[nH]c(Nc4ccccc4)c3c(=O)[nH]2)cc1,105%
4,OCCNCCNc1c2ccccc2nc2ccccc12,66.6%
5,COc1ccc(OCC(=O)Nc2ccc(-c3nc4ccccc4s3)cc2C)cc1,83.2%
6,CCCCNP1(NCCCC)=NP(NCCCC)(NCCCC)=NP(NCCCC)(NCCCC)=NP(NCCCC)(NCCCC)=N1,20.3%
7,COCCCN=C(N)c1ccc(NC(=O)c2ccc(C(=O)Nc3ccc(C(N)=NCCCOC)cc3)cc2)cc1,91%
8,Cn1c2ccccc2c2c3c(c4c5ccccc5[nH]c4c21)C(=O)N(N)C3=O,22.6%
9,CCN(CC)Cc1cc(Nc2c3ccccc3nc3cc(Cl)ccc23)ccc1O,-97.2% (active)
10,COc1nc2c(cc1S(=O)(=O)c1ccccc1)CCc1c-2cnn1-c1ccc(Cl)cc1,88.7%
11,CN(CC(=O)N(Cc1ccc(C2CCCCC2)cc1)c1ccc(C(=O)NO)cc1)S(=O)(=O)c1c(F)c(F)c(F)c(F)c1F,94.5%
12,COc1cc(-c2nc3ccccc3s2)ccc1NC(=O)COc1ccc(Cl)cc1,36.1%
13,CSc1[nH]c2ncnc(N)c2c1C#N,85.9%
14,O=C1Nc2c(ccc(Cl)c2Cl)/C1=C/c1cc(Br)c(O)c(Br)c1,26.1%
15,NS(=O)(=O)N(c1cc(C(F)(F)F)cc(C(F)(F)F)c1)C1CCN(Cc2ccc(F)cc2)CC1,57.1%
16,COc1nc2c(cc1S(=O)(=O)c1ccccc1)CCc1c-2cnn1Cc1ccccc1,52%
17,CN1CCN(Cc2ccc(NC(=O)c3[nH]ncc3Nc3ccnc4ccsc34)cc2)CC1,64.1%
18,CC1(C)CC(C(=O)OCCCCCCCCCCC[P+](c2ccccc2)(c2ccccc2)c2ccccc2)C(C)(C)N1O (stereo not drawn),-69.3% (active)
19,C=CC[N+]1(CC)CCN=C1CCCCCCCCCCCCCCCCC (stereo not drawn),-86.1% (active)
